Source: PubChem
An excerpt weighted towards active compounds, which were near 22% of everything screened.
CYP2C19 activ: activators of human cytochrome P450 2C19; P33261; recombinant CYP2C19, luciferin-H EGE luminescence; hits give high values; 0 = fully inhibited enzyme, 1 = untreated enzyme; 96,000 tested, under 10 active; activation factor at 5 µM; AID 1025;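 active = activation factor of at least 2 at 5 µM in the primary screen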;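 also: 0 = wells with 2.5 mM tranylcypromine and 1 = vehicle-only wells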
Target sequence (P33261 whole entry, looked up): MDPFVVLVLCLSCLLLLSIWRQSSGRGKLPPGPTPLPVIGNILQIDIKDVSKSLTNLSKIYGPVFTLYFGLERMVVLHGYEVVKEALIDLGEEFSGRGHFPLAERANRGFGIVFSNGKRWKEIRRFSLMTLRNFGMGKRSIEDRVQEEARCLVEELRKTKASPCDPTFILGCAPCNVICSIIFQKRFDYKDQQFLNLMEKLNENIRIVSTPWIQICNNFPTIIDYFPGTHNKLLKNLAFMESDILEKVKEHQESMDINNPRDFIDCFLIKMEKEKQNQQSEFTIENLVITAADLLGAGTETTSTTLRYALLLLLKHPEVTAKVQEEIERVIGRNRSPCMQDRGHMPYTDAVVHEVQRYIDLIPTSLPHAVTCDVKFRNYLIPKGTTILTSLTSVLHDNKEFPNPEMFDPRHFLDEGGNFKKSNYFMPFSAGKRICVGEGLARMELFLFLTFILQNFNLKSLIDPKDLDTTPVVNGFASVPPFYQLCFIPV
CYP2C9 inhib: inhibitors of human CYP2C9 | P11712 | CYP2C9 Supersomes, luciferin-H conversion, luminescence | inhibition, % at 5 µM | 96,000 compounds, 20% hits;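 active = blocking of liver enzyme CYP2C9 beyond about 50% at 5 µM, limit read from the data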
E-sel TNF inh: blocks E-selectin expression induced by TNF alpha; HUVEC TNFa-induced E-selectin immunofluorescence, high content; AID 1246; 120,000 compounds, 0.71% hits; inhibition, % at 2 µM;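 active = inhibition above the batch mean plus 3 SD, and confirmed as a hit on visual image review, cut at about 43% in these data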;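 also: 0% = TNF-stimulated DMSO wells and 100% = unstimulated control wells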
F-actin modifier: cytoskeleton assembly modification. HUVEC TNFa F-actin phalloidin imaging, high content. inhibition, % at 2 µM. 91,000 compounds, 0.18% hits;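 active = inhibition above the batch mean plus 3 SD and confirmed as a hit by visual image inspection, cut at about 30% in these data, passing the limit was not always enough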
CYP2C9 activ: CYP2C9 (human) activation. recombinant CYP2C9, luciferin-H conversion, luminescence; hits give high values; factor 1 = untreated enzyme, 0 = blocked. 96,000 compounds, 1.4% hits. P11712. activation factor at 5 µM;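 active = activation factor of 2 or more for CYP2C9 at a 5 µM dose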;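 also: 0 = sulfaphenazole-blocked wells and 1 = vehicle-only wells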
CYP2C19 inh: blocks human cytochrome P450 2C19; 96,000 compounds, 21% hits; AID 778; P33261; inhibition, % at 5 µM; CYP2C19 Supersomes, luciferin-H EGE luminescence, 30 min;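 active = CYP2C19 inhibition above a set limit at 5 µM in the primary screen, cut at about 50% in these data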;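 also: plate controls were negative control wells for no effect and 2.5 mM tranylcypromine positive control for full effect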
Starred values were filed as active, the others as inactive; x = no result given.

SMILES	CYP2C19 activ	CYP2C9 inhib	E-sel TNF inh	F-actin modifier	CYP2C9 activ	CYP2C19 inh
CCOc1ccc(NCc2cc3c(C(C)(C)C)nn(-c4ccccc4)c3[nH]c2=O)cc1	0.8	59*	x	0	0.4	15
OC1(C2(O)CC(c3ccccc3)ON2)CCCCC1 (stereo not given)	0.2	10	-29	x	0.9	77*
CN(C)c1ccc(/C=C/c2cc[n+](C)cc2)cc1	1	0	27	x	1	0
CS(=O)(=O)ON=C1CCN(S(=O)(=O)c2ccccc2)CC1	x	x	-22	x	x	x
Cc1ccc(OCC(=O)OCC(=O)c2c(N)n(C)c(=O)n(C)c2=O)cc1C	0.4	24	20	x	0.8	60*
O=C(CSc1nc(O)c(C2CCCCC2)c(=O)[nH]1)Nc1ccc(Cl)cc1	0.8	66*	x	x	0.3	15
CN(c1nc(-c2ccccc2)cs1)C1CCS(=O)(=O)C1 (stereo not given)	0.4	18	0	-21	0.8	58*
CCCCc1ccc(C2C(C#N)=C(N)SC(N)=C2C#N)s1	0.3	99*	x	4	0	68*
COC(=O)c1ccc(S(=O)(=O)c2ccccc2)c(N)c1	0.1	70*	13	12	0.3	94*
Cc1cc(C)cc(-n2c(C)cc(C=C(C#N)C#N)c2C)c1	0.8	37	-66	-33	0.6	17
O=C(CCN1CCCCC1)Nn1c(=S)[nH]c2ccccc2c1=O	1.1	16	8	6	0.8	-11
CC1(C(=O)O)CCC(C(=O)Nc2ccc3ccccc3c2)C1(C)C (stereo not given)	0.8	-19	18	x	1.2	23
O=C(Cc1sc(Nc2ccccc2)nc1-c1ccccc1)NCc1ccccc1	x	x	0	x	x	x
CCN(CC)c1ccc(NC(=O)c2cccnc2)cc1	0.6	22	-1	-23	0.8	36
Cn1c(=N)n(CC(O)c2cccc3ccccc23)c2ccccc21 (stereo not given)	0.8	3	x	-14	1	22
O=C1c2ccsc2SCCN1Cc1ccc(Cl)cc1	0.4	30	6	-8	0.7	58*
O=C(NC1CCCCCCC1)C1c2ccccc2C(=O)N1Cc1ccco1 (stereo not given)	0.8	14	-23	8	0.9	21
CCOC(=O)c1c(-c2ccc(C)o2)csc1N	0.4	29	x	-13	0.7	59*
COc1cc(OC)c(C2N(c3cc(C)on3)C(=O)C3CCCN32)cc1OC (stereo not given)	1.1	10	x	-10	0.9	-10
Cc1c(Cl)c([N+](=O)[O-])nn1CC(=O)NC(C)C1CC2CCC1C2 (stereo not given)	0.4	24	-5	-1	0.8	59*
CC(C)(C)c1ccc(OCC(=O)NCc2ccco2)c(Br)c1	0.5	76*	-51	-4	0.2	46
O=C(Cn1nnc(-c2ccccc2-n2cnnn2)n1)NCc1ccccc1	0.6	-26	15	-45	1.3	36
O=C(NC1CCCCC1)C(c1cccs1)N(C(=O)Cc1c[nH]c2ccccc12)c1ccc(F)cc1 (stereo not given)	0.3	48	-68	-10	0.5	68*
Cn1c(SCc2ccc3c(c2)OCO3)nnc1-c1ccccc1	0	50	-2	x	0.5	98*
O=C(Nc1cccc(F)c1)N1CCN(C/C=C/c2ccccc2)CC1	0.8	22	8	-28	0.8	24
SMILES	CYP2C19 activ	CYP2C9 inhib	E-sel TNF inh	F-actin modifier	CYP2C9 activ	CYP2C19 inh
O=C(CC1C(=O)NC2CCCCC2N1C(=O)c1ccc(F)cc1)Nc1ccccc1 (stereo not given)	0.7	56*	15	-1	0.4	35
CCOC(=O)C1=C(C)N=C2SC(C)C(=O)N2C1c1ccc(OC(C)=O)c(OCC)c1 (stereo not given)	0.3	63*	x	x	0.4	65*
Cc1nn2c(-c3cccc(NC(=O)CN4CCOCC4)c3)nnc2c2ccccc12	x	x	1	3	x	x
O=C(NCCSc1c[nH]c2ccccc12)c1ccco1	0.8	62*	x	26	0.4	19
O=C(Cn1cnc2ccccc21)Nc1cc(C(F)(F)F)ccc1N1CCOCC1	0.8	29	-15	x	0.7	22
N#CC(C(=O)OC1CCCCC1)c1nc2ccccc2nc1N1CCCCC1 (stereo not given)	1	15	5	22	0.8	0
